Data from PubChem BioAssay (Tox21).
Records with an inconclusive call do not appear. A call without a number means that no potency is given here. A number with no mark means an inactive call. The source made the active and inactive calls. Calls come from the whole dose curve; as a rule, active = well fitted curve in the direction sought with a large enough effect in the repeat runs; inconclusive = weak or mixed curves; inactive = no such curve, though single readings can be large; an effect the other way counts as inactive or inconclusive.

Key:
[1] = target: Nuclear receptor subfamily 1 group I member 2 (Rattus norvegicus) (UniProt Q9R1A7); test: Rat pregnane X receptor (rPXR) activation by small molecules, qHTS assay (AID 1346983); settings: rPXR luciferase reporter cells, One-Glo luminescence, 24 h; max activation: stronger effect = higher value; note: nearly all actives have a fitted effect of over 20% in size; note: potency is the fitted concentration of half-maximal effect
In short: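 Luminescent readout (One-Glo luciferase, 30 min room temperature) followed 24 hr compound treatment at 37 C of rPXR cells plated 2,000 per well and preincubated 5hr; qHTS format with compounds delivered in DMSO.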

[2] = target: Nuclear receptor subfamily 1 group I member 2 (Homo sapiens) (UniProt O75469); test: CYP3A4 induction through human pregnane X receptor (PXR) by small molecules, qHTS assay (AID 1346984); note: nearly all actives have a fitted effect of over 40% in size
In short: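 Luminescence readout: luciferase signal after One-Glo (30 min, room temperature), following 3 h at 37C with 3uM final Luciferin-IPA P450 substrate. Cells were DPX-2 (HepG2, PXR/CYP3A4-luc co-transfected) dosed for 24 h.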

[3] = target: Nuclear receptor subfamily 1 group I member 2 (Homo sapiens) (UniProt O75469); test: Human pregnane X receptor (PXR) activation by small molecules, qHTS assay (AID 1346985); note: nearly all actives have a fitted effect of over 40% in size; note: potency is the fitted concentration of half-maximal effect
In short: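 DPX-2 cells (HepG2 co-transfected with a PXR response element and a CYP3A4-promoter luciferase construct) were seeded at 2,000 per well, rested 5 hr at 37C, then exposed to DMSO-dissolved compounds for 24 hr. Activation was read as luciferase luminescence.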

Nuclear receptor subfamily 1 group I member 2 (Rattus norvegicus), sequence (Q9R1A7 whole entry, looked up): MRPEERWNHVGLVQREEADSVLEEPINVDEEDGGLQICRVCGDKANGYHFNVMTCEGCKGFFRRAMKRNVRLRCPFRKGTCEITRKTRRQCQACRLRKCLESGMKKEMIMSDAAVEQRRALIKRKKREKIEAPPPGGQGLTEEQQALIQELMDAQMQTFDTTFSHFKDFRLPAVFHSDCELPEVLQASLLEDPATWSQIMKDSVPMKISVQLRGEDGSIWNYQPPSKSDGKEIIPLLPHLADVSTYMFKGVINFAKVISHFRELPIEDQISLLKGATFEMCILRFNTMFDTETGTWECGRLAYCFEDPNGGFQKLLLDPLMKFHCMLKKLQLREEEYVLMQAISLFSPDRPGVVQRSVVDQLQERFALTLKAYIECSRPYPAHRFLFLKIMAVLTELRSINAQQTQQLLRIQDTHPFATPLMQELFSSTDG

In the case of `NC(=O)[C@@H]1C[C@]2(NC(=O)NC2=O)c2cc(F)ccc2O1`, the max activation [1] is reported as -1.76%, the Potency [2] is reported as “inactive” and the Potency [3] is reported as “inactive”.

`O=C1[O][Bi][O]c2ccccc21` was tested, and the max activation [1] was -4.48%, the Potency [2] was “inactive” and the Potency [3] was “inactive”.

For `Cc1cc(C(=O)NCCc2ccc(S(=O)(=O)NC(=O)NN3CCCCCC3)cc2)no1`, the max activation [1] was -0.977%, the Potency [2] was “inactive” and the Potency [3] was “inactive”.

With `Cc1cc(N)c2ccccc2[n+]1CCCCCCCCCC[n+]1c(C)cc(N)c2ccccc21` the max activation [1] was -11.7%, the Potency [2] was “inactive” and the Potency [3] was “inactive”.

For `C[S+](C)CCC(N)C(=O)O` (stereo unspecified), the max activation [1] was -3.19%, the Potency [2] was “inactive” and the Potency [3] was “inactive”.

For `CC(C)(C)C(=O)OCC(=O)[C@H]1CC[C@H]2[C@@H]3CCC4=CC(=O)CC[C@]4(C)[C@H]3CC[C@]12C`, the max activation [1] was -6.33%, the Potency [2] was “inactive” and the Potency [3] was “inactive”.

With `C[C@]12O[C@H](C[C@]1(O)CO)n1c3ccccc3c3c4c(c5c6ccccc6n2c5c31)CNC4=O` the max activation [1] was -24.6%, the Potency [2] was “inactive” and the Potency [3] was “inactive”.

For `CC(C)CCC[C@@H](C)[C@H]1CC[C@H]2[C@@H]3CC[C@@H]4C[C@H](O)CC[C@]4(C)[C@H]3CC[C@]12C`, the max activation [1] was -7.28%, the Potency [2] was “inactive” and the Potency [3] was “inactive”.

With `CCCCCCCCCCCCCC(=O)OCC(COP(=O)([O-])OCC[N+](C)(C)C)OC(=O)CCCCCCCCCCCCC` (stereo unspecified) the max activation [1] was -1.21%, the Potency [2] was “inactive” and the Potency [3] was “inactive”.

In the case of `Cc1cc(CC(C)CC(C)(C)C)n(O)c(=O)c1` (stereo unspecified) (tested in a mixture with another compound), the max activation [1] is reported as -3.3%, the Potency [2] is reported as “inactive” and the Potency [3] is reported as 25.1 µM (active).

In the case of `C[Se]CC[C@H](N)C(=O)O`, the max activation [1] is reported as -6.85%, the Potency [2] is reported as “inactive” and the Potency [3] is reported as “inactive”.

`CN=C(N)NCCC[C@H](N)C(=O)O` was tested, and the max activation [1] was -7.28%, the Potency [2] was “inactive” and the Potency [3] was “inactive”.

For `C=CC[N+]1([C@H]2C[C@H]3[C@@H]4CC[C@H]5C[C@H](O)[C@@H](N6CCOCC6)C[C@]5(C)[C@H]4CC[C@]3(C)[C@H]2OC(C)=O)CCCC1`, the max activation [1] was -2.81%, the Potency [2] was “inactive” and the Potency [3] was “inactive”.

`Nc1nc(/C(=C/CC(=O)O)C(=O)N[C@@H]2C(=O)N3C(C(=O)O)=CCS[C@H]23)cs1` was tested, and the max activation [1] was -1.46%, the Potency [2] was “inactive” and the Potency [3] was “inactive”.

For `CC(C)(Oc1ccc(C2CCCc3ccccc32)cc1)C(=O)O` (stereo unspecified), the max activation [1] was -3.77%, the Potency [2] was “inactive” and the Potency [3] was “inactive”.

In the case of `CN1C(C(=O)Nc2ccccn2)C(=O)c2sc(Cl)cc2S1(=O)=O` (stereo unspecified), the max activation [1] is reported as -4.75%, the Potency [2] is reported as “inactive” and the Potency [3] is reported as “inactive”.

In the case of `CN[C@H](CC(C)C)C(=O)N[C@H]1C(=O)N[C@@H](CC(N)=O)C(=O)N[C@H]2C(=O)N[C@H]3C(=O)N[C@H](C(=O)N[C@@H](C(=O)O)c4cc(O)cc(O)c4-c4cc3ccc4O)[C@H](O)c3ccc(c(Cl)c3)Oc3cc2cc(c3O[C@@H]2O[C@H](CO)[C@@H](O)[C@H](O)[C@H]2O[C@H]2C[C@](C)(N)C(O)[C@H](C)O2)Oc2ccc(cc2Cl)[C@H]1O` (stereo partly specified), the max activation [1] is reported as -3.51%, the Potency [2] is reported as “inactive” and the Potency [3] is reported as “inactive”.

`CC(C)OC(=O)Nc1ccc2nc(-c3cscn3)[nH]c2c1` was tested, and the Potency [1] was 8.91 µM (active), the Potency [2] was “inactive” and the Potency [3] was 5.01 µM (active).

For `CCN(CC)C(=O)[C@]1(c2ccccc2)C[C@@H]1CN`, the max activation [1] was -2.63%, the Potency [2] was “inactive” and the Potency [3] was “inactive”.

With `c1ccc2c(c1)OCC(CN1CCCCC1)O2` (stereo unspecified) the max activation [1] was -3.94%, the Potency [2] was “inactive” and the Potency [3] was “inactive”.

With `NC(N)=NCC1COC2(CCCCC2)O1` (stereo unspecified) the max activation [1] was -2.55%, the Potency [2] was “inactive” and the Potency [3] was “inactive”.

In the case of `CC12CCC(C1)C(C)(C)C2=O` (stereo unspecified), the max activation [1] is reported as -2.76%, the Potency [2] is reported as “inactive” and the Potency [3] is reported as “inactive”.

`O=C(O)/C=C/C(=O)Nc1ccc(S(=O)(=O)Nc2nccs2)cc1` was tested, and the max activation [1] was -4.08%, the Potency [2] was “inactive” and the Potency [3] was “inactive”.

`COc1ccc(/C=C/C(=O)O)cc1` was tested, and the max activation [1] was 1.47%, the Potency [2] was “inactive” and the Potency [3] was “inactive”.

For `O=C(O)CCCC/C=C(\c1ccccc1)c1cccnc1`, the max activation [1] was -2.2%, the Potency [2] was “inactive” and the Potency [3] was “inactive”.

`CC(C)=CCC/C(C)=C/CC/C(C)=C/CC/C=C(\C)CC/C=C(\C)CCC=C(C)C` was tested, and the max activation [1] was -2.04%, the Potency [2] was “inactive” and the Potency [3] was “inactive”.

With `CC[C@@H](C)[C@H](N)C(=O)O` the max activation [1] was -3.95%, the Potency [2] was “inactive” and the Potency [3] was “inactive”.

For `COc1cc2c(cc1OC)[C@@H](Cc1cc(OC)c(OC)c(OC)c1)[N+](C)(CCCOC(=O)CC/C=C/CCC(=O)OCCC[N+]1(C)CCc3cc(OC)c(OC)cc3[C@H]1Cc1cc(OC)c(OC)c(OC)c1)CC2` (stereo partly specified), the max activation [1] was -6.15%, the Potency [2] was “inactive” and the Potency [3] was “inactive”.

For `NC[C@@H]1CC[C@@H](N)[C@@H](O[C@H]2[C@H](O)[C@@H](O[C@H]3O[C@H](CO)[C@@H](O)[C@H](N)[C@H]3O)[C@H](N)C[C@@H]2N)O1`, the max activation [1] was -0.783%, the Potency [2] was “inactive” and the Potency [3] was “inactive”.

In the case of `O=P(O)(O)C(O)(Cn1ccnc1)P(=O)(O)O`, the max activation [1] is reported as -1.82%, the Potency [2] is reported as “inactive” and the Potency [3] is reported as “inactive”.

With `CC1(C)S[C@@H]2[C@H](N3C(=O)C(c4ccccc4)NC3(C)C)C(=O)N2[C@H]1C(=O)O` (stereo partly specified) the max activation [1] was -2.27%, the Potency [2] was “inactive” and the Potency [3] was “inactive”.

In the case of `Cc1c(O)c(=O)ccn1C`, the max activation [1] is reported as -3.64%, the Potency [2] is reported as “inactive” and the Potency [3] is reported as “inactive”.

`CCc1ncnc2cc(OC)c(OC)cc12` was tested, and the max activation [1] was -3.13%, the Potency [2] was “inactive” and the Potency [3] was “inactive”.

`C/C(=C\C(=O)OCCCCCCCCC(=O)O)C[C@@H]1OC[C@H](C[C@@H]2O[C@H]2[C@@H](C)[C@H](C)O)[C@@H](O)[C@H]1O` was tested, and the max activation [1] was -5.5%, the Potency [2] was “inactive” and the Potency [3] was “inactive”.

In the case of `CC(C)C[C@@H](NC(=O)[C@@H](O)[C@H](N)Cc1ccccc1)C(=O)O`, the max activation [1] is reported as -7.87%, the Potency [2] is reported as “inactive” and the Potency [3] is reported as “inactive”.

`CC(=O)Oc1cc(C(F)(F)F)ccc1C(=O)O` was tested, and the max activation [1] was 2.94%, the Potency [2] was “inactive” and the Potency [3] was “inactive”.

For `Cc1cccc(C)c1NC(=O)C1CCCCN1C` (stereo unspecified), the max activation [1] was -1.93%, the Potency [2] was “inactive” and the Potency [3] was “inactive”.

For `CN1C(=O)C[C@@H](C(=O)N[C@@H](Cc2cnc[nH]2)C(=O)N2CCC[C@H]2C(N)=O)NC1=O`, the max activation [1] was -0.675%, the Potency [2] was “inactive” and the Potency [3] was “inactive”.

With `O=S(=O)(O)CC(S)CS` (stereo unspecified) the max activation [1] was -6.49%, the Potency [2] was “inactive” and the Potency [3] was “inactive”.

`N#Cc1c(N(CC(=O)O)CC(=O)O)sc(C(=O)O)c1CC(=O)O` was tested, and the max activation [1] was -5.61%, the Potency [2] was “inactive” and the Potency [3] was “inactive”.

`CC1(C)S[C@@H]2[C@H](NC(=O)[C@H](N)c3ccc(O)cc3)C(=O)N2[C@H]1C(=O)O` was tested, and the max activation [1] was -0.49%, the Potency [2] was “inactive” and the Potency [3] was “inactive”.

In the case of `O=C(O)[C@H]1CN(C/C=C/P(=O)(O)O)CCN1`, the max activation [1] is reported as -2.14%, the Potency [2] is reported as “inactive” and the Potency [3] is reported as “inactive”.
